experiment: basal S. cerevisiae growth modulation, no modifier, primary screen, OD600, strain BY4716, 24 h, basal condition (AID 1173); details: OD600, 24 h, higher = more signal, called active from +8 up or from −8 down

z-score, inactive:
CC(C)c1ccc(NN2C(C(O)C(C)c3ccccc3)C=CC3C(=O)N(c4ccccc4)C(=O)C32)cc1 (stereo not given) 0.0145
CC(C)C[C@@H]1NC(=O)[C@@H]2C[C@H](C(=O)NCCCCCCNC(=O)CS)[C@H](c3ccc(O)cc3)N2C1=O -0.295
COC(=O)Cn1c(C(=O)N(C)C)cc2c1C[C@H]1CN(C(=O)c3ccccc3)[C@@](Cc3ccccc3)(C(=O)OC)[C@@H]21 0.282
COCCOC(=O)N1C(=O)[C@@]2(c3cc(C#CCC(C(=O)OC)C(=O)OC)ccc31)[C@H](c1ccc(O)cc1)N1[C@H](c3ccccc3)[C@H](c3ccccc3)OC(=O)[C@H]1[C@@H]2C(=O)N1CCc2cc(OC)c(OC)cc2C1 -0.672
Cc1ccc(S[C@]2(C(=O)NCc3ccccc3)CC(=O)N(Cc3ccccc3C(F)(F)F)[C@@H]2c2ccc(CO)cc2I)cc1 -5.1
O=C1C2C=CC(C(O)C3CCCCC3)N(Nc3ccccc3F)C2C(=O)N1c1ccccc1 (stereo not given) -0.701
CC[C@H]1C2=C3C(CC[C@H]4C(OCc5ccc(F)cc5C(F)(F)F)OC[C@](C)([C@@H]34)N(C(=O)OC(C)(C)C)C2)C(COC(C)=O)C1COC(C)=O (stereo not given in full) 0.249
CC1CC/C=C\[C@H]2OC34C=CCN(CCN5CCOCC5)C(=O)[C@H]3N(C(CO)C(C)C)C(=O)[C@@H]4C2C(=O)O1 (stereo not given in full) 0.183
COC(=O)C[C@H]1O[C@]2(C(=O)N(C)c3ccccc32)[C@@H](C)[C@@H]1[Si](C)(C)c1ccccc1 -2.07
O=C1O[C@@H](c2ccccc2)[C@@H](c2ccccc2)N2[C@@H](c3ccc(OCCO)cc3)[C@]3(C(=O)Nc4ccc(C#CC5=CCCCC5)cc43)[C@@H](C(=O)Nc3nc4ccccc4s3)[C@H]12 1.46
CCCCN1CC=CC23O[C@@H]4/C=C\CCCOC(=O)C4[C@H]2C(=O)N(CCCCCCO)[C@@H]3C1=O (stereo not given in full) -0.556
COC(=O)[C@@]1(Cc2ccc(F)cc2)[C@H]2c3cc(C(=O)N(C)C)n(CCF)c3C[C@H]2CN1C(=O)c1ccccc1 0.0276
CCc1cccc(NC(=O)O[C@H]2[C@H](OC(=O)Nc3ccccc3-c3ccccc3)[C@H](OC(=O)Nc3ccccc3-c3ccccc3)[C@@H](OC)O[C@@H]2CO)c1 0.371
C=C(COC)C(=O)CC[C@H](OC(C)=O)c1ccccc1OCCO -0.86
COC(=O)C(CC#Cc1ccc2c(c1)[C@]1(C(=O)N2)[C@H](c2ccc(OCCO)cc2)N2[C@H](c3ccccc3)[C@H](c3ccccc3)OC(=O)[C@H]2[C@@H]1C(N)=O)C(=O)OC 1.17
COc1ccc([Si](C)(C)[C@H]2[C@H](CC(=O)N(CCO)Cc3ccccc3)O[C@@]3(C(=O)N(Cc4cccc(N5CCCCC5=O)c4)c4ccccc43)[C@@H]2C)cc1 -0.0548
COCCCNC(=O)[C@@]1(Cc2ccccc2I)c2ccccc2C(=O)N(Cc2ccccc2C(F)(F)F)[C@H]1c1ccc(CO)cc1 -0.088
CC[C@@H](O[Si](C#C[Si](C(C)C)(C(C)C)C(C)C)(C(C)C)C(C)C)c1cn([C@H](C)c2ccccc2)nn1 1.66
COCCOC(=O)N1C(=O)[C@@]2(c3cc(C#CCC(C(=O)OC)C(=O)OC)ccc31)[C@H](C(=O)N1CCc3cc(OC)c(OC)cc3C1)[C@H]1C(=O)O[C@H](c3ccccc3)[C@H](c3ccccc3)N1[C@@H]2c1ccccc1OCCO 1.48
CCCNC(=O)[C@@]1(Sc2ccc(C)cc2)CC(=O)N(Cc2cc(C(F)(F)F)cc(C(F)(F)F)c2)[C@@H]1c1ccc(CO)cc1 -0.265
Cc1ccc(S[C@]2(C(=O)NCc3ccccc3)CC(=O)N(Cc3ccccc3Cl)[C@@H]2c2ccc(CO)cc2)cc1 -0.288
CC1(C)OB(/C=C\CC(OC(=O)c2ccncc2)c2ccccc2)OC1(C)C (stereo not given) -1.17
COc1cc(Cc2cc3c(c(-c4ccccc4)n2)[Si](C(C)C)(C(C)C)OC3)cc(OC)c1OC 0.299
C=CCOC(=O)[C@H]1[C@@H]2C(=O)O[C@@H](c3ccccc3)[C@@H](c3ccccc3)N2[C@@H](c2ccc(OCCOC(=O)[C@@H]3C[C@@H]4C(=O)N[C@@H](Cc5ccccc5)C(=O)N4[C@@H]3c3ccc(O)cc3)cc2)[C@]12C(=O)Nc1ccc(I)cc12 2.3
CC1C2C(CCCO)=CC(C3C(=O)N(C(N)=O)C(=O)C23)N1Cc1cccc(OC(F)(F)F)c1 (stereo not given) -0.837
COC(=O)[C@@]1(Cc2ccccc2)[C@H]2c3cc(C(=O)N(C)C)n(Cc4nc5ccccc5[nH]4)c3C[C@H]2CN1C(=O)c1ccccc1 -0.541
CO[C@H]1O[C@H](CO)[C@@H](OC(=O)Nc2cccc(F)c2)[C@H](OC(=O)Nc2ccc3c(c2)OCO3)[C@@H]1OC(=O)Nc1ccc2c(c1)OCO2 1.38
O=C1C2C=CC(C(O)c3ccccn3)N(Nc3ccc([N+](=O)[O-])cc3)C2C(=O)N1c1ccccc1 (stereo not given) 0.512
CC(C)N1C(=O)[C@@]2(Cc3ccccc31)c1ccccc1C(=O)N(Cc1ccccc1C(F)(F)F)[C@H]2c1ccc(CO)cc1 0.407
CN1C2C=C(c3ccc(CO)cc3)C(C3C(=O)N(C(N)=O)C(=O)C32)C1C1CC1 (stereo not given) 1.31
CC(C)C[C@@H]1NC(=O)[C@@H]2C[C@H](C(=O)NCCCCCNC(=O)CS)[C@H](c3ccc(O)cc3)N2C1=O -1.44
CN(C)CCCCNC(=O)[C@H]1C[C@H]2C(=O)N[C@@H](CCCCN(C)C)C(=O)N2[C@H]1c1ccc(O)cc1 -1.95
CCOC(=O)C[C@H]1[C@H](OC(=O)c2ccccc2-c2ccccc2)[C@@H](NC(=O)CC(C)C)c2cc(OCCCO)ccc2N1C(=O)c1ccccc1 -1.04
CCCCCCc1nc(-c2ccc(OC)nc2)c(C)c2c1[Si](C(C)C)(C(C)C)OC2 -0.121
COCCCNC(=O)[C@]1(Cc2ccccc2CN=[N+]=[N-])N=C(c2ccc(OCCCO)cc2)O[C@@H]1c1ccccc1N=[N+]=[N-] 0.234

From PubChem BioAssay
